Experimental data taken from the supplement of paper PMC11732987, “Enantioselective OTUD7B fragment discovery through chemoproteomics screening and high-throughput optimisation” (Communications Chemistry, 2025).

Columns and labels:
Experiment in all cases: log2 ratio of Biotin-Ahx-Ub-VS probe labelling (compound/DMSO); higher = less target engagement, active = hit call of the paper (q ≤ 0.05, log2 ratio ≤ -1)
Conditions in all cases: treatment time: 3 h
[1] = compound: CN(Cc1cccc(Br)c1)C(=O)CCl
How it was run: (§1)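 DUBs in HEK293T lysate were labelled with Biotin-Ahx-Ub-VS (0.5 µM final, 1 h) after a 3 h treatment with compound at 50 or 200 µM or with DMSO, done in triplicate on 495 µg of lysate per sample. NeutrAvidin-enriched proteins were digested with LysC and trypsin and run by diaPASEF LC-MS/MS. Median-normalised label-free quantities gave average base-two log ratios of compound to DMSO by unpaired t-test, restricted to proteins with at least 2 unique peptides.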

[2] = compound: CN(Cc1cccc(OCc2ccccc2C)c1)C(=O)CCl
How it was run: as §1

[3] = compound: CN(Cc1ccccc1)C(=O)CCl
How it was run: as §1

[4] = compound: COc1ccc(CN(C)C(=O)CCl)cc1
How it was run: as §1

[5] = compound: COc1cccc(CN(CCCc2ccccc2)C(=O)CCl)c1
How it was run: as §1

[6] = compound: ClCC(=O)N1CCc2cc(Cl)c(Cl)cc2C1
How it was run: as §1

[7] = compound: ClCC(=O)N1CCc2nc(ncc2C1)-c1ccccc1
How it was run: as §1

[8] = compound: ClCC(=O)N1CCc2nocc2C1
How it was run: as §1

[9] = compound: ClCC(=O)N1CCc2scc(Br)c2C1
How it was run: as §1

[10] = compound: ClCC(=O)NC(C1CCCC1)c1cccs1
How it was run: as §1

Measured: log2 ratio of Biotin-Ahx-Ub-VS probe labelling

USP9X (UniProt Q93008)
Chain of UniProt Q93008 (Q93008 whole entry): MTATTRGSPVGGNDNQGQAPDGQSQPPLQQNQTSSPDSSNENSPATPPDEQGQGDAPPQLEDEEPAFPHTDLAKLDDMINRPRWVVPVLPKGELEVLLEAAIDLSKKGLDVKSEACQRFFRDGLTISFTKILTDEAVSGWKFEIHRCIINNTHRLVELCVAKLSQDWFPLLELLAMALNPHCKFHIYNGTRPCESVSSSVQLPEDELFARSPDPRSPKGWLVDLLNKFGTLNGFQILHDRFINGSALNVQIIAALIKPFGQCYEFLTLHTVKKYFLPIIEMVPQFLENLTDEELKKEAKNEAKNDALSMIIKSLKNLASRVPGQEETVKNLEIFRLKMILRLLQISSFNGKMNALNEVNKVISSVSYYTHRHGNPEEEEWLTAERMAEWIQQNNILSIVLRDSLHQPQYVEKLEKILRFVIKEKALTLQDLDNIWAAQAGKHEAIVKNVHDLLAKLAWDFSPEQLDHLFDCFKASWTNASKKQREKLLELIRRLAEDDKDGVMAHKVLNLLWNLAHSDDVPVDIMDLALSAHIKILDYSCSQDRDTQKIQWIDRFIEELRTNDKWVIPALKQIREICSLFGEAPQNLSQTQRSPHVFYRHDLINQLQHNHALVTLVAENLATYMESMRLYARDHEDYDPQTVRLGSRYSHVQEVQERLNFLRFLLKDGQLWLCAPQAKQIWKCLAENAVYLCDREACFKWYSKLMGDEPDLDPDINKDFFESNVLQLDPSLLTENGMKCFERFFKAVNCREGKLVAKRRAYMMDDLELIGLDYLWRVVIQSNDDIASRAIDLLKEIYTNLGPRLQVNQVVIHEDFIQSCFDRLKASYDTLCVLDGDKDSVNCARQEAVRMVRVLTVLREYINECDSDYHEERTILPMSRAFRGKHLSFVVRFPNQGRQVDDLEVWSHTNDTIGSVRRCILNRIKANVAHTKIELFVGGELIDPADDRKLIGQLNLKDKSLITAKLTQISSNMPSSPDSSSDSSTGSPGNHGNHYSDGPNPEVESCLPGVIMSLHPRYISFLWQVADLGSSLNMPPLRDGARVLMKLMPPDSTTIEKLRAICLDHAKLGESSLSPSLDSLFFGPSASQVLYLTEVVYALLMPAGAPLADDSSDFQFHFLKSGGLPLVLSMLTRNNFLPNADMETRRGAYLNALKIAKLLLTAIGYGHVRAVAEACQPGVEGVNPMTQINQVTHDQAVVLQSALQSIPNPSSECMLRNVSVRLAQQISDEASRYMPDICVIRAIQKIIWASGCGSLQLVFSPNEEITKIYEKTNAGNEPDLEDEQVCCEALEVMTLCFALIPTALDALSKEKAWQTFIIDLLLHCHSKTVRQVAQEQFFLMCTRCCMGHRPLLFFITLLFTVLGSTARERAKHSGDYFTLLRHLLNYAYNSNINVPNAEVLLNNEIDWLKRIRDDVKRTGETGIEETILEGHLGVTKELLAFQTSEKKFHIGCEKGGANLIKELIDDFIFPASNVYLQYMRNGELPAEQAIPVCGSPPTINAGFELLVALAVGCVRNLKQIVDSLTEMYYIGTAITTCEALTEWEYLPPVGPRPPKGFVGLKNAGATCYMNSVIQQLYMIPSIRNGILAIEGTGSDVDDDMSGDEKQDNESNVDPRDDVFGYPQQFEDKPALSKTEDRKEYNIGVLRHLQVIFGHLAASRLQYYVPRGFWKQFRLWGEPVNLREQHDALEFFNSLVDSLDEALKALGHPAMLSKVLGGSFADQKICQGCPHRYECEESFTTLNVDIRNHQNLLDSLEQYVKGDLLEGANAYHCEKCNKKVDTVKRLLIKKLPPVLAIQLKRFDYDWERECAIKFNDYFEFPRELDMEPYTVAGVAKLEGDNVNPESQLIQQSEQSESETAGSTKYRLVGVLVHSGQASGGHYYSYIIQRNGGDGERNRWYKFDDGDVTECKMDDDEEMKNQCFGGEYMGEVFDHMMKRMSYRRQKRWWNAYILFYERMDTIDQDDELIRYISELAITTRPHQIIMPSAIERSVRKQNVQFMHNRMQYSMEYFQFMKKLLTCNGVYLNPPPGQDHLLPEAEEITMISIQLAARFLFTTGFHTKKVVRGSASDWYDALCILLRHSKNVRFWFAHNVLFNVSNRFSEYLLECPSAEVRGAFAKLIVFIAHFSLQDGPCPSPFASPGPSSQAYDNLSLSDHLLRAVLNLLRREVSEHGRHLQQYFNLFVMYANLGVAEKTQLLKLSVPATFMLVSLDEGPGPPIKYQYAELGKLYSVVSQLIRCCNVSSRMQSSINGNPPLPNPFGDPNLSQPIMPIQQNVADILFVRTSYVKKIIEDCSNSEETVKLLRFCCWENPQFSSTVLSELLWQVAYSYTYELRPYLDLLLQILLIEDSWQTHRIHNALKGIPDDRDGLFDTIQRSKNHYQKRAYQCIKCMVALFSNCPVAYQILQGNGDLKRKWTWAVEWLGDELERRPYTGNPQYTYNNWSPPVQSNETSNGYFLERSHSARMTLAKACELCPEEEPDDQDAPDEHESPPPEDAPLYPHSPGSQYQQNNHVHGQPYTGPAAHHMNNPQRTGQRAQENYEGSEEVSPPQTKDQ
inactive: [1]; compound concentration: 50uM -0.128 | [1]; compound concentration: 200uM -0.446 | [2]; compound concentration: 50uM -0.553 | [3]; compound concentration: 50uM -0.193 | [3]; compound concentration: 200uM -0.435 | [4]; compound concentration: 50uM -0.101 | [4]; compound concentration: 200uM -0.202 | [5]; compound concentration: 50uM -0.221 | [6]; compound concentration: 50uM -0.225 | [7]; compound concentration: 50uM 0.0933 | [7]; compound concentration: 200uM -0.622 | [8]; compound concentration: 50uM -0.15 | [8]; compound concentration: 200uM -0.284 | [9]; compound concentration: 50uM -0.229 | [10]; compound concentration: 50uM -0.00568 | [10]; compound concentration: 200uM -0.248
active: [2]; compound concentration: 200uM -1.59 | [5]; compound concentration: 200uM -1.31 | [6]; compound concentration: 200uM -1.96 | [9]; compound concentration: 200uM -1.13

VCPIP1 (UniProt Q96JH7)
inactive: [1]; compound concentration: 50uM -0.446 | [1]; compound concentration: 200uM -0.887 | [3]; compound concentration: 50uM -0.563 | [3]; compound concentration: 200uM -0.709 | [4]; compound concentration: 50uM -0.548 | [4]; compound concentration: 200uM -0.854 | [5]; compound concentration: 50uM -0.299 | [6]; compound concentration: 50uM -0.374 | [6]; compound concentration: 200uM -0.407 | [7]; compound concentration: 50uM -0.105 | [7]; compound concentration: 200uM -0.284 | [8]; compound concentration: 50uM -0.319 | [8]; compound concentration: 200uM -0.484 | [9]; compound concentration: 50uM -0.213 | [9]; compound concentration: 200uM -0.677 | [10]; compound concentration: 50uM -0.515 | [10]; compound concentration: 200uM -0.426
active: [5]; compound concentration: 200uM -1.11

USP36 (UniProt Q9P275)
Chain of UniProt Q9P275 (Q9P275 whole entry): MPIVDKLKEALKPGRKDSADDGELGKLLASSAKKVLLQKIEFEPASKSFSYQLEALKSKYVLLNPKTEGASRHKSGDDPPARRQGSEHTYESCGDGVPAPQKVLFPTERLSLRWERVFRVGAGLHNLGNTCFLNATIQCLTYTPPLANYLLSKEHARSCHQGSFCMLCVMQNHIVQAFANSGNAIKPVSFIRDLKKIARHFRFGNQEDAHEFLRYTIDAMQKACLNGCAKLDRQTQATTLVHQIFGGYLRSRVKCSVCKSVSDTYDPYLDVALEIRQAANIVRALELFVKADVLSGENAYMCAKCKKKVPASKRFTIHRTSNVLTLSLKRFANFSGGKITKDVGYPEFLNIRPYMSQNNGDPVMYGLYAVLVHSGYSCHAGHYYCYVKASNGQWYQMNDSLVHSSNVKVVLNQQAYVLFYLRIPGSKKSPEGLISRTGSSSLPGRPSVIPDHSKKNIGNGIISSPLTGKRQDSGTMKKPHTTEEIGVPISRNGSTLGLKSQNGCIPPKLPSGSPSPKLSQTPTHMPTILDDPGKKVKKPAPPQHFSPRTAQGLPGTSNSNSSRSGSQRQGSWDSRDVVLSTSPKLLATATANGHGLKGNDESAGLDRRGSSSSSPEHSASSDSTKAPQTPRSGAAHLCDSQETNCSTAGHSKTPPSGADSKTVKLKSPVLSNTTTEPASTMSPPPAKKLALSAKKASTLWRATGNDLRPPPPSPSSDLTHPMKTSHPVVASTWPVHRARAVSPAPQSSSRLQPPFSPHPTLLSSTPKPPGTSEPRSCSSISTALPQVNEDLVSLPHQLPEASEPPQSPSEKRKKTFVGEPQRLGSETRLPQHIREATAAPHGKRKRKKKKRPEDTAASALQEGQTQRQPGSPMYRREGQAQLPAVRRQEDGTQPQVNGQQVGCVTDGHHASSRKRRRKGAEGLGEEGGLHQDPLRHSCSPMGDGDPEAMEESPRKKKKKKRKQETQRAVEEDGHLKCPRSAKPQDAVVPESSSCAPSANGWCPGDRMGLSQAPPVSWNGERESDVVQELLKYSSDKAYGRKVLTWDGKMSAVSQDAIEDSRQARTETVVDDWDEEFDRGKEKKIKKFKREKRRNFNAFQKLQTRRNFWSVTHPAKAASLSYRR
inactive: [1]; compound concentration: 50uM -0.113 | [1]; compound concentration: 200uM -0.219 | [3]; compound concentration: 50uM -0.167 | [3]; compound concentration: 200uM -0.139 | [4]; compound concentration: 50uM -0.166 | [4]; compound concentration: 200uM -0.1 | [5]; compound concentration: 50uM -0.116 | [5]; compound concentration: 200uM -0.158 | [6]; compound concentration: 50uM -0.152 | [6]; compound concentration: 200uM 0.149 | [7]; compound concentration: 50uM -0.0391 | [7]; compound concentration: 200uM -0.252 | [8]; compound concentration: 50uM -0.06 | [8]; compound concentration: 200uM -0.0333 | [9]; compound concentration: 50uM 0.0162 | [9]; compound concentration: 200uM 0.122 | [10]; compound concentration: 50uM -0.296 | [10]; compound concentration: 200uM -0.0298

USP12 (UniProt O75317)
active: [6]; compound concentration: 200uM -2.18
inactive: [1]; compound concentration: 50uM -0.144 | [1]; compound concentration: 200uM -0.188 | [3]; compound concentration: 50uM -0.0519 | [3]; compound concentration: 200uM -0.89 | [4]; compound concentration: 50uM -0.0378 | [4]; compound concentration: 200uM -0.439 | [5]; compound concentration: 50uM -0.477 | [5]; compound concentration: 200uM -0.852 | [6]; compound concentration: 50uM -0.202 | [7]; compound concentration: 50uM 0.154 | [7]; compound concentration: 200uM -0.813 | [8]; compound concentration: 50uM -0.195 | [8]; compound concentration: 200uM -0.415 | [9]; compound concentration: 50uM 0.0837 | [9]; compound concentration: 200uM -0.475 | [10]; compound concentration: 50uM 0.0281 | [10]; compound concentration: 200uM -0.0926

UniProt O00487
Chain of UniProt O00487 (O00487 whole entry): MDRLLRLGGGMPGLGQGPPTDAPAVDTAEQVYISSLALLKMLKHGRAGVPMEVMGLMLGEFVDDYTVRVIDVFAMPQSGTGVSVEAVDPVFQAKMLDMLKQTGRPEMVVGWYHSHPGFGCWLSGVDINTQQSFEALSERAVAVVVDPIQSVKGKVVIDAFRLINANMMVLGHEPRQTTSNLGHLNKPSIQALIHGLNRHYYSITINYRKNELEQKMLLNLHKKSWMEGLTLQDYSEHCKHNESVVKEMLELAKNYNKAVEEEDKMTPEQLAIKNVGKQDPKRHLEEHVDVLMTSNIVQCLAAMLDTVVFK
inactive: [1]; compound concentration: 50uM -0.27 | [1]; compound concentration: 200uM -0.709 | [2]; compound concentration: 50uM -0.154 | [2]; compound concentration: 200uM -0.202 | [3]; compound concentration: 50uM -0.0192 | [3]; compound concentration: 200uM 0.243 | [4]; compound concentration: 50uM -0.0826 | [4]; compound concentration: 200uM -0.0205 | [5]; compound concentration: 50uM 0.102 | [5]; compound concentration: 200uM 0.0842 | [6]; compound concentration: 50uM -0.325 | [6]; compound concentration: 200uM -0.335 | [7]; compound concentration: 50uM -0.128 | [7]; compound concentration: 200uM 0.13 | [8]; compound concentration: 50uM -0.239 | [8]; compound concentration: 200uM -0.187 | [9]; compound concentration: 50uM -0.175 | [9]; compound concentration: 200uM -0.724 | [10]; compound concentration: 50uM -0.101 | [10]; compound concentration: 200uM -0.0832

USP19 (UniProt O94966)
active: [1]; compound concentration: 200uM -1.2 | [5]; compound concentration: 200uM -1.37 | [6]; compound concentration: 200uM -3.11 | [7]; compound concentration: 200uM -2.01 | [8]; compound concentration: 200uM -1.17 | [9]; compound concentration: 200uM -2.35
inactive: [1]; compound concentration: 50uM -0.419 | [3]; compound concentration: 50uM -0.372 | [3]; compound concentration: 200uM -0.827 | [4]; compound concentration: 50uM -0.301 | [4]; compound concentration: 200uM -0.572 | [5]; compound concentration: 50uM -0.64 | [6]; compound concentration: 50uM -0.948 | [7]; compound concentration: 50uM -0.512 | [8]; compound concentration: 50uM -0.407 | [9]; compound concentration: 50uM -0.747 | [10]; compound concentration: 50uM -0.0897 | [10]; compound concentration: 200uM -0.299

OTUD7B (UniProt Q6GQQ9)
active: [1]; compound concentration: 200uM -1.07 | [2]; compound concentration: 200uM -2.2 | [3]; compound concentration: 200uM -1.45 | [6]; compound concentration: 200uM -1.67 | [7]; compound concentration: 200uM -1.67 | [8]; compound concentration: 50uM -1.21 | [8]; compound concentration: 200uM -3.03 | [9]; compound concentration: 200uM -2.61 | [10]; compound concentration: 200uM -2.95
inactive: [1]; compound concentration: 50uM -0.428 | [2]; compound concentration: 50uM -0.878 | [3]; compound concentration: 50uM -0.664 | [4]; compound concentration: 50uM -0.435 | [4]; compound concentration: 200uM -0.811 | [5]; compound concentration: 50uM -0.145 | [5]; compound concentration: 200uM -0.385 | [6]; compound concentration: 50uM -0.244 | [7]; compound concentration: 50uM -0.213 | [9]; compound concentration: 50uM -0.654 | [10]; compound concentration: 50uM -0.987

USP5 (UniProt P45974)
Chain of UniProt P45974 (P45974 whole entry): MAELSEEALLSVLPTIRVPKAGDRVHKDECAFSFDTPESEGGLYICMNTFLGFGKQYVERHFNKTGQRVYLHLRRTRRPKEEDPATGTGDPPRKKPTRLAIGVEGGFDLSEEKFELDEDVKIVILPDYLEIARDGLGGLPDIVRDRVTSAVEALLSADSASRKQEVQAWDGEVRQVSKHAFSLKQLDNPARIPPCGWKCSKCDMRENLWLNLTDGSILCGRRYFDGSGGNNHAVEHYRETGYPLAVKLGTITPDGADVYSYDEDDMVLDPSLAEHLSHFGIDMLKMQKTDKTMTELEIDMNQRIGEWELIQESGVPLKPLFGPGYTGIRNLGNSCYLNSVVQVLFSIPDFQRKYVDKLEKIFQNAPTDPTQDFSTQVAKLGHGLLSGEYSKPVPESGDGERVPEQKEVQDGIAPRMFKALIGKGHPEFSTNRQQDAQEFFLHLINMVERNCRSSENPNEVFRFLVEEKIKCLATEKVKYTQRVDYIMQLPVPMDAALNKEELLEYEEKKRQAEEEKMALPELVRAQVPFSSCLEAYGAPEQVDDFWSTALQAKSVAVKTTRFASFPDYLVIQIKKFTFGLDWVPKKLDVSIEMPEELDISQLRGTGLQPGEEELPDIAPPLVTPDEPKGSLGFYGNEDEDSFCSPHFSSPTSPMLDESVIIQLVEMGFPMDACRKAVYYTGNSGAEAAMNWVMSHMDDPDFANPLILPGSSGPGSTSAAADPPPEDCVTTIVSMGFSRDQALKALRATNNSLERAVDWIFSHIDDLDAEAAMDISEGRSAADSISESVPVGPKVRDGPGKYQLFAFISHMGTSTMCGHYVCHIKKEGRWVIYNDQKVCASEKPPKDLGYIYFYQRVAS
inactive: [1]; compound concentration: 50uM 0.304 | [1]; compound concentration: 200uM 0.538 | [3]; compound concentration: 50uM -0.0827 | [3]; compound concentration: 200uM -0.00169 | [4]; compound concentration: 50uM -0.0203 | [4]; compound concentration: 200uM 0.204 | [5]; compound concentration: 50uM 0.212 | [5]; compound concentration: 200uM 0.11 | [6]; compound concentration: 50uM 0.412 | [6]; compound concentration: 200uM -0.121 | [7]; compound concentration: 50uM 0.389 | [7]; compound concentration: 200uM 0.254 | [8]; compound concentration: 50uM 0.00846 | [8]; compound concentration: 200uM 0.00188 | [9]; compound concentration: 50uM 0.214 | [9]; compound concentration: 200uM 0.0804 | [10]; compound concentration: 50uM 0.00222 | [10]; compound concentration: 200uM -0.112
